Screens as filed in PubChem BioAssay.
MsrA act = activators of bovine methionine sulfoxide reductase A | purified bovine MsrA, absorbance read-out | activation, % at 10.6 µM | actives 0.3% (n = 360,000); in the data active = activation above about 7.5%;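 also: 0% = vehicle and 100% = reference activator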
PLCb3 inh = blocks human PLC-beta3 enzyme activity | Q01970 | Purified PLC-beta3, fluorogenic substrate, fluorescence | inhibition, % at 12.2 µM | actives 0.18% (n = 370,000) | AID 720704; in the data active = inhibition above about 11%;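 also: 0% = median of compound wells on plate and 100% = full blocker control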
MsrA inhibitor = inhibitors of bovine MsrA; purified bovine MsrA, absorbance read-out; inhibition, % at 15.5 µM; actives 0.75% (n = 360,000); AID 651718; in the data active = inhibition above about 4.5%;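 also: 0% = vehicle wells with enzyme and 100% = reference inhibitor wells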
PLC-gamma1 inh = inhibitors of human phospholipase C gamma1. purified PLC-gamma1, fluorogenic substrate, fluorescence. actives 0.84% (n = 370,000). AID 720700. inhibition, % at 12.2 µM
Target sequence (P19174 whole entry, looked up): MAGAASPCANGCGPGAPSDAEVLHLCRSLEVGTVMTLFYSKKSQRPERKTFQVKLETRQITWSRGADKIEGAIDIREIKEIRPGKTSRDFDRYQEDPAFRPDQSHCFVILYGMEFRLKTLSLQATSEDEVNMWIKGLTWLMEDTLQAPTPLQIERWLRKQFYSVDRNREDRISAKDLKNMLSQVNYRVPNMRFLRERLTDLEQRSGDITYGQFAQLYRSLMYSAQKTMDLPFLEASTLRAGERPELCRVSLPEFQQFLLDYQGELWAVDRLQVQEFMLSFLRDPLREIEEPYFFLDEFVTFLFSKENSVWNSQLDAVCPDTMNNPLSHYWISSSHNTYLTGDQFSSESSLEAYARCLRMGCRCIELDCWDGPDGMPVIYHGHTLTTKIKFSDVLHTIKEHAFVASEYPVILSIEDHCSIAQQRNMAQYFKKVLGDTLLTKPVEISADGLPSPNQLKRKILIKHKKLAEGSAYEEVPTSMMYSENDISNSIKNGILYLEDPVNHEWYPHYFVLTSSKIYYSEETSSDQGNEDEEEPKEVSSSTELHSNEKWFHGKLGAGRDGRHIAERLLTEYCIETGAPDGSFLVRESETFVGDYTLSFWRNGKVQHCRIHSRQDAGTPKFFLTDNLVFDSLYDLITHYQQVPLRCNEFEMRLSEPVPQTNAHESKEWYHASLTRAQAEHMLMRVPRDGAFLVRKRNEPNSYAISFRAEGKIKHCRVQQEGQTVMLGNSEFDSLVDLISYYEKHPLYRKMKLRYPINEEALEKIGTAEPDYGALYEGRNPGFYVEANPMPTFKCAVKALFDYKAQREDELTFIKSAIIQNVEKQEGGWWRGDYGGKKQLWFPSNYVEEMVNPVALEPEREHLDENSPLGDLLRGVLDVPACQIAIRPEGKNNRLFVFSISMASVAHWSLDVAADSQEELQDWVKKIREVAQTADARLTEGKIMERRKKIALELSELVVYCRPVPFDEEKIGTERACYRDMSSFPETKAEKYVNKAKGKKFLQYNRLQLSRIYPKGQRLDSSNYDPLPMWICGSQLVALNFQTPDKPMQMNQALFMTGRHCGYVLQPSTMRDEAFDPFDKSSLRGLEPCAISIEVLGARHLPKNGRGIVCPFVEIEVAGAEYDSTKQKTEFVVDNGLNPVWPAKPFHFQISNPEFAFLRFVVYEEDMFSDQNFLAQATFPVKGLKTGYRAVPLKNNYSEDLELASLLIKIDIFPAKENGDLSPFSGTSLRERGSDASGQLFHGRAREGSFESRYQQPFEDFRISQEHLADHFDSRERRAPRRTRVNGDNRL
PLCg1 ctr = inhibits human PLC-gamma1 in PLC-beta3 counter-screen | purified PLC-gamma1, fluorogenic substrate, fluorescence | actives 3.1% (n = 3,300) | inhibition, % at 12.3 µM | AID 743258 | shares compounds with PLC-gamma1 inh
PLCb3 confirm = confirmation of human PLC-beta3 inhibitors; inhibition, % at 12.3 µM; actives 1% (n = 3,300); shares compounds with PLC-gamma1 inh; purified PLC-beta3, fluorogenic substrate fluorescence; in the data active = inhibition above about 11%
Active calls of the source: *; . = not tested or not shown. Only some compounds are listed: those with a hit (about 1.9% of all), similar ones and a draw of the others. Rule as the data show it, unless noted: active = inhibition above about 9.5%; inactive = the rest.

SMILES	MsrA act	PLCb3 inh	MsrA inhibitor	PLC-gamma1 inh	PLCg1 ctr	PLCb3 confirm
C(=N\N1CCN(c2ccccn2)CC1)/c1ccccn1	3.8	2.9	2.3	9.7*	-1.9	0.9
Cc1ccc(C(=O)Cn2c(C(=O)O)cc3ccccc32)cc1	-7.1	-7.8	-1.4	-1.9	.	.
O=C(N[C@H](C(=O)N1CCC[C@H]1C(=O)NC1CCCC1)C1CCCCC1)C1CCCC1	.	3.9	-0.7	2.5	.	.
O=C(NCc1ccccc1F)C1CC(=O)N(Cc2ccco2)C1 (stereo unspecified)	-1.7	3.3	-0.2	6.7	.	.
Cc1ccc(S(=O)(=O)N=C2SCCCS2)cc1	2.0	2.8	0.4	9.9*	-2.7	1.1
CCn1c(C(=O)NCCCc2ccccc2)cc2sccc21	-0.4	3.8	0.0	0.2	.	.
O=C(N[C@H](Cc1ccccc1)C(=O)O)[C@H]1O[C@@H](n2ccc(=O)[nH]c2=O)[C@H](O)[C@@H]1O	.	-2.4	1.7	-0.2	.	.
COC(=O)c1cc2c(c3c4ccccc4n(S(=O)(=O)c4ccc(OC)cc4)c13)C(=O)N(Cc1ccc(C(F)(F)F)cc1)C2	.	-9.5	0.4	-11.9	.	.
N=C1N(C(=O)OCc2ccccc2)/C(=C\C2=CCCCC2)C(Cc2ccccc2)N1Cc1ccccc1 (stereo unspecified)	.	-12.2	.	-9.9	.	.
C/C(=N\N1CCN(c2ccc(Cl)cc2)CC1)c1cccc([N+](=O)[O-])c1	-4.2	5.5	0.8	4.6	.	.
COc1ccc2c(c1)C(NC(=O)C(F)(F)F)CC21CCCCC1 (stereo unspecified)	.	1.7	-0.5	-1.0	.	.
CCCN1CCC(NC(=O)Nc2ccc(OC)c(OC)c2)CC1	-7.0	6.2	1.2	10.1*	-4.1	-3.6
Cc1[nH]c2ccccc2c1N=Nc1cc(C(=O)O)cc(C(=O)O)c1	-5.1	-4.2	2.2	11.0*	-1.9	0.8
COc1cccc(N2CCN(CC(=O)NCc3ccc(F)cc3)CC2)c1	.	4.5	.	-0.2	.	.
COc1cc(/C=N/NC(=O)c2nnn(-c3nonc3N)c2C(C)C)ccc1OCc1ccc(F)cc1	-5.3	-28.2	1.6	-14.3	.	.
CC(C)CC(NC(=O)C1CCCN1C(=O)OC(C)(C)C)C(=O)NCC(N)=O (stereo unspecified)	0.6	13.8*	0.4	7.1	-1.6	2.3
O=C(CCc1nc(-c2ccccc2F)no1)NCCN1CCOCC1	-11.3	14.4*	1.3	3.9	-13.9	3.2
Cc1ccc(S(=O)(=O)CCC(=O)Nc2nc(-c3ccncc3)cs2)cc1	-2.5	-5.8	0.7	12.7*	3.3	-6.5
CC(=O)NC1c2ccccc2C(=O)N1Cc1ccccc1 (stereo unspecified)	-4.3	3.7	0.5	10.5*	-4.0	-1.6
CCCn1c(SCC(=O)Nc2nc3c(s2)CCCC3)nc2c1c(=O)n(C)c(=O)n2C	0.5	6.6	1.9	10.4*	1.3	0.8
COC(=O)c1ccc(NCc2cc(O)ccc2O)cc1O	-4.7	-4.7	0.0	-5.6	.	.
CC12CCC(C/C1=N/O)C2(C)C (stereo unspecified)	3.5	-1.9	-0.6	10.0*	-3.9	1.3
O=C(Nc1ccccc1C(=O)NCC1CC1)c1cccs1	.	3.2	-0.1	-2.0	.	.
COC(=O)c1ccc(NC(=O)C2CC3CCC2C3)cc1 (stereo unspecified)	-0.9	0.8	-0.7	5.5	.	.
CSc1nnc(NC(=O)c2ccc3c(c2)OCO3)s1	-4.5	-8.4	-0.5	0.1	.	.
SMILES	MsrA act	PLCb3 inh	MsrA inhibitor	PLC-gamma1 inh	PLCg1 ctr	PLCb3 confirm
COc1ccc(C(c2nnnn2C(C)(C)C)N2CCN(C/C=C/c3ccccc3)CC2)cc1 (stereo unspecified)	-0.8	5.4	1.3	11.4*	-3.6	-3.0
CC(C)(C)C(=O)CSc1nccc(=O)[nH]1	0.8	-18.7	-0.3	10.5*	-2.2	-2.5
CC(C)Oc1cc(F)ccc1-c1cc(C(=O)NCCc2ccncc2)[nH]n1	-4.0	-1.1	-0.8	-0.3	.	.
CC(NC(=O)c1ccc([N+](=O)[O-])cc1Cl)C1CC2CCC1C2 (stereo unspecified)	-1.4	6.7	1.1	10.9*	-3.3	-0.5
CCCCCc1c(-c2cccc(Cl)c2)ncn1CCc1ccccc1OC	-2.3	6.5	0.6	10.1*	-3.7	-2.0
CCC(=O)N1CCCC1(C)C(=O)Nc1ccc2scnc2c1 (stereo unspecified)	-11.3	7.8	1.2	12.4*	-1.6	-13.7
COC(=O)c1ccc(CN2CCCC(CNC(=O)Cc3ccc(OC)cc3)C2)cc1 (stereo unspecified)	-1.9	-5.0	1.5	-1.2	.	.
CCOc1ccccc1C(=O)NCC(=O)NCCc1ccc(S(N)(=O)=O)cc1	-0.5	1.9	0.8	10.0*	-5.7	-0.9
CCn1c(SCC(=O)NN=Cc2cc(OC)ccc2OC)nnc1-c1ccc(OC)cc1	.	-52.2	.	-39.6	.	.
Cc1cccnc1NC(=O)CN1C(=O)COc2ccc(Cl)cc21	-2.1	-4.4	-1.0	0.2	.	.
O=C(N/N=C/c1cccnc1)c1ccc([N+](=O)[O-])cc1	0.0	4.9	2.0	15.6*	-2.0	2.0
O=C(NC1=NCCS1)C12CC3CC(CC(C3)C1)C2	-0.1	11.4*	1.4	5.9	-4.5	-2.3
CCn1cc(Br)c(C(=O)NCc2ccco2)n1	-11.8	9.3	1.5	10.2*	-6.8	-3.1
CSc1nnc2c(n1)C[C@H](c1ccccc1)[C@@H](C)[C@@H](C(=O)N1CCCC1)C2	.	-1.4	.	-0.6	.	.
CN1CCN(c2oc(COc3ccc(-c4ccccc4)cc3)nc2C#N)CC1	-3.1	5.9	2.3	10.9*	-9.0	-5.0
OC[C@@H]1CN(Cc2ccco2)C[C@H](n2cnc3c(N4CCN(c5ccccc5)CC4)ncnc32)O1	1.6	4.2	-1.3	-10.8	.	.
CC(=O)N1CCc2cc(Br)c(S(=O)(=O)NCc3ccc(Cl)cc3)cc21	.	-2.9	.	-0.8	.	.
CC12CCC(=O)C=C1CCC1C2C(O)CC2(C)C1CCC2(O)C(=O)COC(=O)CCC1CCCC1 (stereo unspecified)	-0.1	.	.	.	.	.
COC(=O)c1sc(N)c(C(=O)OC)c1CSc1nnnn1C	-5.9	-0.2	2.7	9.9*	-2.7	1.8
Cn1c(C(O)c2ccc(Cl)cc2)nc(Cl)c1Cl (stereo unspecified)	1.8	1.7	-1.5	11.1*	-8.1	-1.0
CCOc1ccc(/C=C2\CCC(C3CCCC3)C2=O)cc1 (stereo unspecified)	-1.4	-6.3	0.3	9.9*	-8.5	-4.8
C=CCN1C(=O)c2n[nH]c(C(C)C)c2C1c1ccccc1 (stereo unspecified)	.	-0.7	-0.4	1.9	.	.
Cc1ccc(N2C(=O)CC(Cn3nc(C)cc3C)C2=O)cc1 (stereo unspecified)	-6.3	-0.8	-0.8	10.7*	7.4	0.9
S=C(Cc1ccc(-c2ccccc2)cc1)N1CCOCC1	-4.6	-3.8	1.3	9.9*	-6.8	-3.3
